Hits are enriched below; roughly 2.7% of the tested compounds scored in any of these assays.
Nrf2 activator: qHTS of Nrf2 Activators. AREc32 ARE-luciferase reporter (MCF7-derived line), luminescence, 24 h. Potency, µM (top dose mostly 46.1 µM), actives largely listed as activators. 410,000 compounds, 0.31% hits. AID 624171, 2012; also: nearly all actives have a fitted effect of over 65% in size
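For detection, Steady-Glo was added and plates sat 30 min at RT; before that, AREc32_Fluc cells grown overnight in OPTI-MEM/5% FBS had been treated with 23 nL compound for 24 hr at 37 deg C.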
ALOX12 inh: Primary qHTS assay for inhibitors of human arachidonate 12S-lipoxygenase (ALOX12): Round 2 | Polyunsaturated fatty acid lipoxygenase ALOX12 (Homo sapiens), P18054 | purified 12hLO, xylenol orange hydroperoxide absorbance | Potency, µM (highest dose often 108 µM), usual class: inhibitors | 580,000 compounds, 1.1% hits
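Purified human 12hLO at 150 nM in 25 mM Hepes, 0.01% Triton X-100, pH 7.0, preincubated 15 min at room temperature with compound. Reaction started with 40 uM arachidonic acid, 30 min at room temperature. Hydroperoxide measured by Fe-xylenol orange, 573/405 nm absorbance ratio.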
A549 tox: Nrf2 qHTS screen for inhibitors: counterscreen for cytotoxicity; A549 ARE-Fluc cells, CellTiter-Fluor viability, 18-24 h; Potency, µM (top dose mostly 46 µM), hits mostly inhibitors; 390,000 compounds, 0.16% hits; AID 504648, 2011
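A549 ARE-Fluc cells in 5% FBS OPTI-MEM, 5000 cells/well, rested 2 h then exposed to compounds in concentration-response for 18-24 h at 37 °C. Viability by CellTiter-Fluor fluorescence (Ex 405/Em 525) after 30 min; luciferase luminescence (BugLite, 15 min, RT) read afterwards.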
IDH1 R132H inh: qHTS for Inhibitors of mutant isocitrate dehydrogenase 1 (IDH1): qHTS; Isocitrate dehydrogenase [NADP] cytoplasmic (Homo sapiens), O75874; IDH1-R132H enzyme, NADPH consumption, diaphorase/resazurin fluorescence; Potency, µM (highest dose often 76.6 µM), hits mostly inhibitors; 390,000 compounds, 0.093% hits; AID 602179, 2012; also: nearly all actives have a fitted effect of over 65% in size
Target sequence (O75874 whole entry R132H, stated change not applied): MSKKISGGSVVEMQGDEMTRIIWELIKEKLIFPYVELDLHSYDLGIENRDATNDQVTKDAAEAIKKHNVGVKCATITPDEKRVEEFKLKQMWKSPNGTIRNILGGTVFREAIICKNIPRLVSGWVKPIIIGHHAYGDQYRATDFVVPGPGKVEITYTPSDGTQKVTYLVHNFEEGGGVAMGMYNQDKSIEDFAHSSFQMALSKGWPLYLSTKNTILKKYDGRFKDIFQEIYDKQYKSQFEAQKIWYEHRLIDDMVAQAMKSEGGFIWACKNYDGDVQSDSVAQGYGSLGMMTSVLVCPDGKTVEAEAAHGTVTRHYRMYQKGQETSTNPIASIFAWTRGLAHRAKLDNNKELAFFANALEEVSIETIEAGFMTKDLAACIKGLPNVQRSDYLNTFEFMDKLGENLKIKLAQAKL
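IDH1-R132H (0.5 ug/mL dispensed) in pH 7.5 Tris buffer was preincubated 30 min with compound, then given a substrate mix of 0.016 mM NADPH and 2 mM alpha-KG for 80 min at room temperature; remaining NADPH was read by diaphorase/resazurin fluorescence.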
LDHA inh: qHTS assay for inhibitors of human lactate dehydrogenase | activity change, % (values are at about 110 or 230 µM) | AID 1347041, 2019 | 480,000 compounds, 0.15% hits | purified LDHA, NADH/diaphorase-resazurin fluorescence; hits give low values; in the data active = activity change below about -30%; inconclusive = mostly about -25% to -30%
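Enzyme activity of human lactate dehydrogenase 5 (2 nM; 0.06 mM NADH, 0.2 mM pyruvate, 5 min, RT) is measured via a resazurin/diaphorase fluorescence readout of residual NADH.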
Nrf2 inh: Nrf2 qHTS screen for inhibitors. 360,000 compounds, 2.1% hits. A549 ARE-Fluc reporter, luciferase luminescence, 18-24 h. Potency, µM (top dose mostly 46 µM), usual class: inhibitors; also: nearly all actives have a fitted effect of over 60% in size
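A549 ARE_Fluc cells, 5000/well, 5% FBS OPTI-MEM; compounds in dose-response, 18-24 h at 37 °C/5% CO2; CellTiter-Fluor viability read (Ex 405/Em 525), then BugLite luciferase luminescence = Nrf2 activity.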
Resorufin autofl: qHTS for Inhibitors of mutant isocitrate dehydrogenase 1 (IDH1): Cherrypicks Autofluorescence Interference; 750 tested, under 10 active; Resorufin detection reagent fluorescence interference, cell-free; shares compounds with IDH1 R132H inh; inhibition of signal, % at 51.2 µM
IDH1 WT: qHTS for Inhibitors of mutant isocitrate dehydrogenase 1 (IDH1): Cherrypicks in WT IDH1; shares compounds with IDH1 R132H inh; WT IDH1 enzyme, NADPH diaphorase/resazurin fluorescence; Potency, µM (doses to about 115 µM), most hits filed as inhibitors; 750 compounds, 9% hits; AID 623995, 2012; also: nearly all actives have a fitted effect of over 55% in size
mIDH1 confirm: qHTS for Inhibitors of mutant isocitrate dehydrogenase 1 (IDH1): Confirmation of Cherrypicks | shares compounds with IDH1 R132H inh | IDH1 R132H enzyme, NADPH diaphorase/resazurin fluorescence | Potency, µM (titrated, usually from 76.6 µM), most hits filed as inhibitors | 750 compounds, 83% hits | AID 624002, 2012; also: nearly all actives have a fitted effect of over 50% in size
A number is an active result; . = inactive; ? = inconclusive; / = no result shown; [ ] = dose if it differs, or a comment. Unless noted, calls follow the shape of the dose curve; as a rule, active = well fitted curve in the direction sought with a large enough effect; inconclusive = small, poorly fitted or top-dose-only effect, or another doubt; inactive = no such curve, though single readings can be large; an effect the other way counts as inactive or inconclusive.

SMILES | Nrf2 activator | ALOX12 inh | A549 tox | IDH1 R132H inh | LDHA inh | Nrf2 inh | Resorufin autofl | IDH1 WT | mIDH1 confirm
CC(C)c1ccccc1-n1c(SCc2cc(=O)oc3ccc4ccccc4c23)nnc1-c1cccnc1 | .[9.22 µM] | . | . | ? | . | ? | . | . | 11µM
COc1ccc(-c2cc3c(=O)n(CCNC(=O)c4n[nH]c5c4CCCC5)ccn3n2)cc1 | / | . | / | / | / | / | / | / | /
CCOC(=O)CSC1=NC(=O)/C(=C/c2ccc(Br)cc2)S1 | . | 40µM | . | ? | . | ? | . | 71µM | 35µM
O=C(Nc1nnc(SCc2ccc(F)cc2)s1)c1ccc2ncsc2c1 | . | ? | . | 52µM | . | . | . | . | 50µM
Cc1ccsc1/C=C/c1ccc2cccc(O)c2n1 | ? | . | ? | . | . | . | / | / | /
O=C(CS(=O)(=O)Cc1ccccc1C(F)(F)F)Nc1ccc(F)cc1F | / | ? | / | / | . | / | / | / | /
Cc1ccc2nc(/C(C#N)=C/c3cc(I)cc(I)c3OCc3ccccc3)[nH]c2c1 | / | . | / | / | . | / | / | / | /

Screening results (PubChem BioAssay)
